# In PubChem BioAssay:
# Active and inactive are the calls of the source.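 How the source made its calls, unless noted: active means fluorescence slope higher than the sample average by over 3 SD (cut at about -0.22 in these data, passing the limit was not always enough); inactive means the rest.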
# Tested on: not listed separately
# Assay: inhibitors of E-selectin induction by TNFa, primary screen, imaging, HUVEC, immunofluorescence, MLSMR starter and 10KST1 sets (AID 487;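 active means visually confirmed hit in the image check and inhibition above 20%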;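 on inhibition: signal is fraction of cell area covered by stained E-selectin grains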;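 on nuclei count: 100% = median nuclei count of all wells on the same plate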)
# Settings: HUVEC TNFalpha-induced E-selectin immunofluorescence imaging, at 2 µM; inhibition: stronger effect = higher value; nuclei count: measured here: cell number, toxicity
Structure (SMILES),inhibition,nuclei count [%]
COc1ccc(-c2nc3c(c(SCC(=O)N4CCOCC4)n2)COC(C)(C)C3)cc1,33% (inactive),117
CCN(CC)C(=O)c1ccc(CS(=O)(=O)c2ccc(OC)cc2)o1,-67.7% (inactive),125
CC(C)CCNC(=O)NC(=O)COc1ccccc1C#N,-71.3% (inactive),111
CCOC(=O)N1CCN(S(=O)(=O)c2ccc(F)c(C(=O)Nc3cc(C)cc(C)c3)c2)CC1,-87% (inactive),111
Cc1nnc(SCC(=O)Nc2c(Cl)cccc2Cl)[nH]c1=O,17.8% (inactive),103
CCCCN(CCCC)CCn1cnc2c([nH]c3ccc(OC)cc32)c1=O,-65.8% (inactive),105
CC(=O)c1ccc(OCC(O)CN2CC(C)OC(C)C2)cc1 (stereo not given),0.4% (inactive),98.9
CCOc1ccc(-c2nc(C#N)c(NCc3ccc4c(c3)OCO4)o2)cc1,-56.3% (inactive),120
Cc1cc(N=Cc2cc(Br)ccc2O)no1,-147% (inactive),121
CCCCN1C(=O)C2C(C(=O)Nc3cccc(OC)c3)C3C=CC2(O3)C1C(=O)NC1CCCCC1C (stereo not given),-50% (inactive),112
CN(C)S(=O)(=O)c1ccc2c(c1)c(=O)c(C(=O)NCCCN1CCCCCC1)cn2C,-51.2% (inactive),106
COc1ccc(C(=O)N2CCN(c3nc4cc(C)ccc4cc3C#N)CC2)c(OC)c1,-49.6% (inactive),115
COc1cc(C(=O)OC(C)CN2CCCC2)cc(OC)c1OC (stereo not given),30.9% (inactive),101
Cc1ccnc2c(N3C(=O)C4C5C=CC(C5)C4(C)C3=O)cccc12 (stereo not given),-13.1% (inactive),111
COc1ccc(OC)c(NC(=O)CSc2nnc(Cc3cccn3C)n2-c2ccc(F)cc2)c1,-40.2% (inactive),106
COc1ccc(C2=NO[C@@H]3C(=O)N(c4cccc(C)c4C)C(=O)[C@H]23)cc1OC,-41.7% (inactive),105
CN(C)c1nc(SCCOC(=O)c2ccccc2)nc(N(C)C)n1,-45.1% (inactive),102
CCN(CC)c1ccc(-c2c(C#N)c(N)nc(OC)c2C#N)cc1,-13.4% (inactive),113
COc1ccc(CN(CC(=O)NCC2CCCO2)C(=O)CNS(=O)(=O)c2ccc(C)cc2)cc1 (stereo not given),-52.4% (inactive),92.4
COC(=O)c1sccc1NC(=O)c1csc(C)c1,-42.1% (inactive),123

Structure (SMILES),inhibition,nuclei count [%]
Cc1ccc(C(=O)CC2(O)C(=O)N(C)c3ccc(Br)cc32)c(C)c1 (stereo not given),-23.2% (inactive),123
CC(=O)Nc1c(-c2ccc(F)cc2)nc2ccccn12,-6.5% (inactive),88
CCCc1cc(=O)[nH]c(/N=C(\N)Nc2ccccc2)n1,-95.3% (inactive),138
O=C(CN1CCCC1)Nc1ccc(NC(=O)Nc2ccccc2)cc1,-132% (inactive),215
Cc1ccc(CN2C(=O)CCC2C(=O)NC2CCCC2)cc1 (stereo not given),-19% (inactive),111
CSCSC1=C(C#N)C(c2ccc(Cl)cc2)C(C(C)=O)=C(C)N1 (stereo not given),-47.6% (inactive),102
COc1ccc(OC)c(S(=O)(=O)N2c3ccccc3CC2C)c1 (stereo not given),-32% (inactive),123
CC(=O)Nc1ccc(OCC(O)Cn2nc(C)nc2C)cc1 (stereo not given),-160% (inactive),120
CC(C)C1C2=C(CC(C)(C)CC2=O)ON1c1ccccc1 (stereo not given),-51.2% (inactive),115
O=C(CN1C(=O)C2C3C=CC(C3)C2C1=O)NCc1ccc2c(c1)OCO2 (stereo not given),-109% (inactive),104
COc1ccc(C(=O)Nc2ccc(S(=O)(=O)Nc3onc(C)c3C)cc2)cc1,16.1% (inactive),111
Cc1nnc(SCc2ccccc2)n1N,-16.8% (inactive),119
O=C(c1ncn[nH]1)N1CCN(c2nc(-c3ccccc3)cs2)CC1,22.4% (inactive),111
Cc1cc(C)nc(SC2=CS(=O)(=O)c3ccccc32)n1,-15.3% (inactive),95.9
CC(=O)OC1c2ccccc2C(=O)N1c1ccccc1C (stereo not given),-51.8% (inactive),115
CCCCn1c(=O)[nH]c(=O)c2c1nc(COc1ccc(C#N)cc1)n2CCC,32.8% (inactive),110
Cc1ccccc1CSc1nnc(C)c(=O)[nH]1,-37.9% (inactive),133
Cc1nc2cc(C(=O)O)ccc2n1-c1ccc(F)cc1F,-12.5% (inactive),116
CC(C)[C@H](NC(=O)NC1CCCC1)C(=O)O,3.3% (inactive),91.7
Cc1ccccc1N1OC2C(=O)N(c3ccc(F)cc3)C(=O)C2C1c1ccccn1 (stereo not given),-36.7% (inactive),152

# Target: Voltage-gated potassium channel subunit beta-2 (Rattus norvegicus) (UniProt P62483)
# Assay: KvBeta enzyme negative modulators, primary screen, biochemical, NADPH fluorescence (AID 622);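 further: slope of raw intensity against log time taken from 70 to 1610 s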
# Settings: recombinant KvBeta, 4-cyanobenzaldehyde reduction, at 10 µM, stronger effect = higher value
# Chain of Voltage-gated potassium channel subunit beta-2 (Rattus norvegicus) (P62483 whole entry, looked up): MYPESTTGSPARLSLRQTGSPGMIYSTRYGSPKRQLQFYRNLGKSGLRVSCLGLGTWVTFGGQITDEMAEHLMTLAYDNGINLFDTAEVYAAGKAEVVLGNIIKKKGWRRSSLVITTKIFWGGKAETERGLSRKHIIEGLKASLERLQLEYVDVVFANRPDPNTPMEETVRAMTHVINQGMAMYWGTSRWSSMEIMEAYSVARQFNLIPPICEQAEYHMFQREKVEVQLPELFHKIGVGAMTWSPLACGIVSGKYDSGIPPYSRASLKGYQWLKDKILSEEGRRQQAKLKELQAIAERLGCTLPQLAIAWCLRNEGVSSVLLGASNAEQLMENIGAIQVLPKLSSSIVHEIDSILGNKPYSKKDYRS
row,Structure (SMILES),fluorescence slope
1,COc1ccc(-c2nc3c(c(SCC(=O)N4CCOCC4)n2)COC(C)(C)C3)cc1,-0.387 (inactive)
2,CCN(CC)C(=O)c1ccc(CS(=O)(=O)c2ccc(OC)cc2)o1,-0.599 (inactive)
3,CC(C)CCNC(=O)NC(=O)COc1ccccc1C#N,-0.586 (inactive)
4,CCOC(=O)N1CCN(S(=O)(=O)c2ccc(F)c(C(=O)Nc3cc(C)cc(C)c3)c2)CC1,-0.393 (inactive)
5,Cc1nnc(SCC(=O)Nc2c(Cl)cccc2Cl)[nH]c1=O,-0.553 (inactive)
6,CCCCN(CCCC)CCn1cnc2c([nH]c3ccc(OC)cc32)c1=O,-0.536 (inactive)
7,CC(=O)c1ccc(OCC(O)CN2CC(C)OC(C)C2)cc1 (stereo not given),-0.613 (inactive)
8,CCOc1ccc(-c2nc(C#N)c(NCc3ccc4c(c3)OCO4)o2)cc1,-0.581 (inactive)
9,Cc1cc(N=Cc2cc(Br)ccc2O)no1,-0.311 (inactive)
10,CCCCN1C(=O)C2C(C(=O)Nc3cccc(OC)c3)C3C=CC2(O3)C1C(=O)NC1CCCCC1C (stereo not given),-0.503 (inactive)
11,CN(C)S(=O)(=O)c1ccc2c(c1)c(=O)c(C(=O)NCCCN1CCCCCC1)cn2C,-0.601 (inactive)
12,COc1ccc(C(=O)N2CCN(c3nc4cc(C)ccc4cc3C#N)CC2)c(OC)c1,-0.595 (inactive)
13,COc1cc(C(=O)OC(C)CN2CCCC2)cc(OC)c1OC (stereo not given),-0.324 (inactive)
14,Cc1ccnc2c(N3C(=O)C4C5C=CC(C5)C4(C)C3=O)cccc12 (stereo not given),-0.556 (inactive)
15,COc1ccc(OC)c(NC(=O)CSc2nnc(Cc3cccn3C)n2-c2ccc(F)cc2)c1,-0.609 (inactive)
16,COc1ccc(C2=NO[C@@H]3C(=O)N(c4cccc(C)c4C)C(=O)[C@H]23)cc1OC,-0.588 (inactive)
17,CN(C)c1nc(SCCOC(=O)c2ccccc2)nc(N(C)C)n1,-0.385 (inactive)
18,CCN(CC)c1ccc(-c2c(C#N)c(N)nc(OC)c2C#N)cc1,-0.0839 (inactive)
19,COc1ccc(CN(CC(=O)NCC2CCCO2)C(=O)CNS(=O)(=O)c2ccc(C)cc2)cc1 (stereo not given),0.012 (inactive)
20,COC(=O)c1sccc1NC(=O)c1csc(C)c1,-0.384 (inactive)

row,Structure (SMILES),fluorescence slope
1,Cc1ccc(C(=O)CC2(O)C(=O)N(C)c3ccc(Br)cc32)c(C)c1 (stereo not given),-0.457 (inactive)
2,CC(=O)Nc1c(-c2ccc(F)cc2)nc2ccccn12,-0.551 (inactive)
3,CCCc1cc(=O)[nH]c(/N=C(\N)Nc2ccccc2)n1,-0.431 (inactive)
4,O=C(CN1CCCC1)Nc1ccc(NC(=O)Nc2ccccc2)cc1,-0.433 (inactive)
5,Cc1ccc(CN2C(=O)CCC2C(=O)NC2CCCC2)cc1 (stereo not given),-0.589 (inactive)
6,CSCSC1=C(C#N)C(c2ccc(Cl)cc2)C(C(C)=O)=C(C)N1 (stereo not given),-0.451 (inactive)
7,COc1ccc(OC)c(S(=O)(=O)N2c3ccccc3CC2C)c1 (stereo not given),-0.566 (inactive)
8,CC(=O)Nc1ccc(OCC(O)Cn2nc(C)nc2C)cc1 (stereo not given),-0.267 (inactive)
9,CC(C)C1C2=C(CC(C)(C)CC2=O)ON1c1ccccc1 (stereo not given),-0.476 (inactive)
10,O=C(CN1C(=O)C2C3C=CC(C3)C2C1=O)NCc1ccc2c(c1)OCO2 (stereo not given),-0.601 (inactive)
11,COc1ccc(C(=O)Nc2ccc(S(=O)(=O)Nc3onc(C)c3C)cc2)cc1,-0.354 (inactive)
12,Cc1nnc(SCc2ccccc2)n1N,-0.494 (inactive)
13,O=C(c1ncn[nH]1)N1CCN(c2nc(-c3ccccc3)cs2)CC1,-0.387 (inactive)
14,Cc1cc(C)nc(SC2=CS(=O)(=O)c3ccccc32)n1,-0.358 (inactive)
15,CC(=O)OC1c2ccccc2C(=O)N1c1ccccc1C (stereo not given),-0.586 (inactive)
16,CCCCn1c(=O)[nH]c(=O)c2c1nc(COc1ccc(C#N)cc1)n2CCC,-0.538 (inactive)
17,Cc1ccccc1CSc1nnc(C)c(=O)[nH]1,-0.581 (inactive)
18,Cc1nc2cc(C(=O)O)ccc2n1-c1ccc(F)cc1F,-0.527 (inactive)
19,CC(C)[C@H](NC(=O)NC1CCCC1)C(=O)O,-0.462 (inactive)
20,Cc1ccccc1N1OC2C(=O)N(c3ccc(F)cc3)C(=O)C2C1c1ccccn1 (stereo not given),-0.607 (inactive)
